The campaign covered roughly 310,000 compounds. About 14,000 (4.5%) showed an effect of 50% or more. Effects have a minus sign here. The sample as a whole holds a higher share of strong results than the screen did.
Biological target: human ether-à-go-go-related gene (hERG) potassium channel (human, UniProt Q12809)
Assay: primary screen, population patch clamp on CHO cells stably expressing hERG; higher = less effect of the substance
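Also: peak tail current of the secondary pulse compared with the same well before compound.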

Sequence of human ether-à-go-go-related gene (hERG) potassium channel (Q12809 whole entry, looked up): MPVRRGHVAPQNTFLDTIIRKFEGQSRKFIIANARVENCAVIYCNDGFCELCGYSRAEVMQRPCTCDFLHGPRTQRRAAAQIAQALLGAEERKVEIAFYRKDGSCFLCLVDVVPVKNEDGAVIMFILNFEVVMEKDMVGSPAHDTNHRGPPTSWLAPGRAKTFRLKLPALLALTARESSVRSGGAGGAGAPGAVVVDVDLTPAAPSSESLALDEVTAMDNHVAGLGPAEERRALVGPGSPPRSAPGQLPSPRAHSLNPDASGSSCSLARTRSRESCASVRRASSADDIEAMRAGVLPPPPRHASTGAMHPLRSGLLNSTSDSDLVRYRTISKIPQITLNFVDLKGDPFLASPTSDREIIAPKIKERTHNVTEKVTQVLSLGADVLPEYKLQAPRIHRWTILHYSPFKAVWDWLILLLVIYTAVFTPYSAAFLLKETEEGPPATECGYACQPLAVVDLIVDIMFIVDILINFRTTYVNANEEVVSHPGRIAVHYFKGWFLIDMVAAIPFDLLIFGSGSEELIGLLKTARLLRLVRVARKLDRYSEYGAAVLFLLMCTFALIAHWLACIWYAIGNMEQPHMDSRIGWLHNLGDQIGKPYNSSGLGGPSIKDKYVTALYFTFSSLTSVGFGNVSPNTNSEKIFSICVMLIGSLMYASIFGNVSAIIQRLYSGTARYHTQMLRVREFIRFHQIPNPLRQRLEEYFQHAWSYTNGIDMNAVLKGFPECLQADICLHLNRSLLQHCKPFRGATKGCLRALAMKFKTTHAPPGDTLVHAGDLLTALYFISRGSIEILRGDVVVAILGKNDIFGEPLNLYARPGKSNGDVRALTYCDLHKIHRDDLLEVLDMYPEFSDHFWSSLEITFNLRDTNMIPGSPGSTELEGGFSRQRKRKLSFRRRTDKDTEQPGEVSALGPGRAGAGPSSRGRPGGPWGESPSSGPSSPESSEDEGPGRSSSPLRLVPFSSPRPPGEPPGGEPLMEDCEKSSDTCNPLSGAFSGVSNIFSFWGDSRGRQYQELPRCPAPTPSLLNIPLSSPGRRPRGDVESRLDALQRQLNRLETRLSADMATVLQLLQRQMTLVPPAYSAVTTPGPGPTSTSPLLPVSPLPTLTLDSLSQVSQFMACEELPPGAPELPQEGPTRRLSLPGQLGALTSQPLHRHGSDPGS

SMILES | hERG current change (%, negative = inhibition) at 10uM [%]
CCn1c(SCC(=O)NC2CC2)nnc1-c1ccc(OC)cc1 | 17.4
O=C(O)COc1ccccc1/C=N/NC(=O)CN1CCN(Cc2ccc(Cl)cc2)CC1 | 10.7
C#CC[N+]1(CC#Cc2ccc(C)cc2)CCCCC1.[Br-] | 4.84
Cc1ccc(-c2noc(-c3ccccc3C(=O)N3CCN(C)CC3)n2)cc1 | -51.2
Cc1ccccc1CCN1CCCC(CN(C)C(=O)c2ccc3ncccc3c2)C1 (stereo not drawn) | -30.3
C/C(=N\NC(=S)Nc1c(C)cccc1C)c1cc2ccccc2o1 | 15.1
COc1ccc(Cc2noc(CN(C)CC3CCN(Cc4ccccc4)CC3)n2)cc1OC | -22.9
O=C(CCCN1CCC(O)(c2ccc(Br)cc2)CC1)c1ccc(F)cc1 | -79.7
C#CC[N+]1(CC#Cc2ccccc2)CCCCC1.[I-] | 2.16
O=C(c1ccco1)N1CCN(c2cc(C(F)(F)F)nc3ncnn23)CC1 | -16.7
COc1cc2c(cc1OC)-c1c(OC)c(OC)c(OC)c3ccnc(c13)C2=O | -53.8
COc1ccccc1N1CCN(CCCNC(=O)C2CCCN(c3ncnc4c3nc3n4CCCCC3)C2)CC1 (stereo not drawn) | -40.3
Cl.OCCNc1nc(Nc2ccc(Cl)c(Cl)c2)nc2ccccc12 | 14.5
COC(CNC(=O)C1CCC(CNS(=O)(=O)c2c(C)cc(C)cc2C)CC1)OC (stereo not drawn) | -26
CN(CCc1ccccn1)C1CCCN(S(=O)(=O)c2ccccc2Cl)C1 (stereo not drawn) | -46.5
Cc1cc(=O)oc2cc(OC(C)C(=O)NCc3ccccn3)ccc12 (stereo not drawn) | 9.03
Cc1[nH]nc2c1C1(C(=O)Nc3ccc([N+](=O)[O-])cc31)C(C#N)=C(N)O2 (stereo not drawn) | 24.9
Fc1c(F)c(C(F)(F)F)c(F)c(F)c1N/N=C\c1cccs1 | 15.5
Cc1ccc(-c2nnc(N(C)C(=O)c3ccncc3)s2)cn1 | 1.62
O=C(CSc1nnc(-c2ccco2)n1Cc1ccco1)NCc1ccccc1 | -50.8
O=C(/C=C/c1ccc(Cl)c([N+](=O)[O-])c1)c1cccnc1 | -6.3
CCCC(=O)Nc1cccc(C(=O)Nc2ccccc2OCC)c1 | -14.7
CC(=O)c1ccc(N2Cc3ccccc3C2)cc1 | -2.58
CCC(C)(C)n1nnnc1C(C(C)C)N1CCSCC1 (stereo not drawn) | -61.6

SMILES | hERG current change (%, negative = inhibition) at 10uM [%]
CCN1CCN(C(CNS(=O)(=O)c2ccc(Cl)cc2)c2ccccc2)CC1 (stereo not drawn) | -69.5
COc1ccc(CCC(C)NCc2cccc(Br)c2)cc1 (stereo not drawn) | -64.6
CCOC(=O)Nc1cccc(C(=O)O)c1 | 8.63
CCN(CC)CCCNC(=O)c1ccc(CS(=O)(=O)c2ccccc2OC)o1 | 16.3
Cc1c(Br)c([N+](=O)[O-])nn1CC(=O)N1CCCc2ccccc21 | 2.48
CCc1c(C(=O)NNC(=S)NC2CCCCC2)csc1C | 16.3
O=C(NC(=S)Nc1cccc(F)c1)c1cccc([N+](=O)[O-])c1 | 20.6
CC(OC(=O)c1ccc(Cl)c([N+](=O)[O-])c1)C(=O)N1CCN(Cc2ccccc2)CC1 (stereo not drawn) | -71.1
CCN1CCN(CCC(=O)Nc2cccc(C)c2)CC1.Cl | 0.741
CC(=O)c1cccc(NC(=O)C2CCN(C(=O)c3ccc([N+](=O)[O-])cc3)CC2)c1 | -69.6
CN(Cc1cnn(C)c1)C(=O)C1CCC(=O)N(Cc2ccc(Cl)cc2)C1 (stereo not drawn) | -9.64
Cc1nn(C)cc1CN1CCCC(C(=O)c2ccc(-c3ccccc3)cc2)C1 (stereo not drawn) | -45.4
CCN(CC)C(=S)NC(=O)Cc1ccccc1 | 16.1
Cc1cccc(C)c1NS(=O)(=O)c1ccc(NC(=O)c2ccc(Cl)c([N+](=O)[O-])c2)cc1 | 13.9
COc1ccc(CCNC(=O)c2cc([N+](=O)[O-])ccc2N2CCOCC2)cc1 | -33
CC(=O)c1c(C)n(CCc2ccc(Cl)cc2)c2ccc(O)cc12 | 20.8
O=C(O)c1ccccc1NC(c1ccccc1)c1ccc(Cl)cc1 (stereo not drawn) | 19.8
Cc1cc(NCCCN2CCOCC2)n2nc(C)c(-c3ccc(F)cc3)c2n1 | -31.1
O=C(CSc1nc2ccccc2c(=O)n1CCCN1CCOCC1)Nc1cccc(S(=O)(=O)N2CCCCCC2)c1 | -72.2
CCOC(=O)C1CCN(Cc2cc(=O)oc3cc(C)ccc23)CC1 | -47.8
CCOc1cc(NC(=O)c2ccccn2)c(OCC)cc1NC(=O)c1ccc(C)cc1 | -13.7
Fc1cccc(Cl)c1Cn1ncc2ccccc21 | -7.36
COc1cc(/C=N/Nc2nc(=O)[nH]nc2C)cc(OC)c1O | 11.7
CN(Cc1cccc(Cl)c1Cl)c1ccc(S(=O)(=O)N2CCCCC2)cc1[N+](=O)[O-] | 5.82

SMILES | hERG current change (%, negative = inhibition) at 10uM [%]
O=C(c1ccc([N+](=O)[O-])s1)N1CCN(c2ccccn2)CC1 | -20.4
Cn1c(SCc2ccccc2Cl)nc(C(F)(F)F)cc1=O | 1.65
O=C(Nc1ccccc1)C(O)C(O)C(=O)Nc1ccccc1 (stereo not drawn) | 16.8
COc1ccccc1OCC(O)CN1CCN(C(=O)c2ccccc2)CC1.Cl (stereo not drawn) | 1.39
Cc1cc(S(=O)(=O)Nc2ccc(C(=O)NCCCN3CCCC3=O)cc2)ccc1F | 8.37
COc1ccccc1NC(=S)N1CC(C)OC(C)C1 (stereo not drawn) | 19.5
CCCN1CCC(NCc2cn(C)nc2-c2ccc(Oc3ccccc3)cc2)CC1 | -66.1
CC(C(=O)N1CCc2ccccc21)N(C)CC(=O)Nc1ccc(F)cc1 (stereo not drawn) | -47.9
CCS(=O)(=O)Nc1ccc(C2=NN(C(=O)c3ccco3)C(c3cccc(F)c3)C2)cc1 (stereo not drawn) | -32.4
O=C(NCc1ccco1)c1ccc(F)c(S(=O)(=O)N2CCCCC2)c1 | -11.3
O=C(NCCN1CCCCC1)Nc1ccccc1 | -23.2
O=C1C=C(O)CC(c2ccco2)C1 (stereo not drawn) | 9.75
Cc1ccccc1NC(=O)CN1C(=O)S/C(=C\c2ccc(-c3cccc(C(=O)O)c3C)o2)C1=O | 23.7
Cc1ccc(OCC(=O)Nc2oc(-c3ccccc3)c(-c3ccccc3)c2C#N)cc1 | 17.7
COc1ccccc1OCCNC(=O)/C=C/c1ccc([N+](=O)[O-])cc1 | -49.2
Cc1sc2ncnc(NCc3cccnc3)c2c1C | -55
CN(Cc1nccn1C)C(=O)C1CCC(=O)N(Cc2cccc(C(F)(F)F)c2)C1 (stereo not drawn) | -9.93
Cc1c(Cl)cccc1NC(=O)CN1CCN(CCN=CC2=C(O)CC(c3ccccc3)CC2=O)CC1 (stereo not drawn) | -19.9
Cc1sc2nc(C(C)C)nc(SCC(=O)N3CCN(C(=O)c4ccco4)CC3)c2c1C | -72.3
CCCn1ncc(CN2CCC(Cc3cccc(F)c3)(C(=O)OCC)CC2)c1C | -59.7
N#C/C(=C\c1ccccc1)C(=O)NC1CC1 | 11.3
O=C1CCCCC1Oc1ccc2ccc(=O)oc2c1 (stereo not drawn) | 19.6
O=C1NC(c2ccc3c(c2)OCO3)Nc2ccccc21 (stereo not drawn) | 10.5
Cc1c(NC(=O)c2cc(-c3ccc(Cl)cc3)on2)c(=O)n(-c2ccccc2)n1C | -55.1

SMILES | hERG current change (%, negative = inhibition) at 10uM [%]
COc1ccc(CN(C)CC(=O)N(C)CC(=O)Nc2ccccc2Br)cc1F | -39.1
N#Cc1ccccc1S(=O)(=O)N1CCN(CC(=O)NC(=O)NC2CCCCC2)CC1 | -31.6
COc1ccc(C(=O)N=c2sc3c(C)ccc(OC)c3n2C)cc1OC | 7.38
O=C(CC1SC(=O)N(c2ccccc2)C1=O)Nc1cccc2ccccc12 (stereo not drawn) | 11.7
Cc1cccc(NC(=S)N(CCN2CCOCC2)Cc2ccccc2F)c1 | -25
COc1ccc(NC(=S)N2CCN(CCN=CC3=C(O)CC(c4ccccc4)CC3=O)CC2)cc1 (stereo not drawn) | -45.7
COc1ccc(Cc2noc(CN3CCC(c4ccncc4)CC3)n2)cc1OC | -20
O=C(CCN1CCN(c2ccccc2)CC1)N/N=C/c1ccc([N+](=O)[O-])o1 | -73.4
O=C1c2oc3ccc(Br)cc3c(=O)c2C(c2cccc(F)c2)N1CCO (stereo not drawn) | -1.34
CC(=O)Nc1sc2c(c1C#N)CCC(C)C2 (stereo not drawn) | -3.48
CCOC(=O)c1cnc2c(cnn2C)c1Oc1ccc(OC)cc1 | -43
O=C(c1ccc2c(c1)OCO2)C1CCCN(Cc2cc(F)ccc2-n2cccn2)C1 (stereo not drawn) | -74.9
Cl.Clc1ccc(CN2C3=NCCCN3c3ccccc32)cc1Cl | -76.3
COc1ccc(CN(C)CC2CCCN(CCc3ccc(F)cc3)C2)c(OC)c1OC (stereo not drawn) | -74.8
COc1cccc(C(=O)Nc2ccc3nc(N4CCOCC4)cc(C)c3c2)c1 | -55
COCC1CCCN(Cc2cn(-c3ccccc3F)nc2-c2cc(C)sc2C)C1 (stereo not drawn) | -39.4
COc1ccc(C(=O)NCC(=O)OCC(=O)NCCC2=CCCCC2)cc1 | -12.7
CC(C)(C)c1ccc(C(=O)NNC(=S)NCC2CCCO2)cc1 (stereo not drawn) | 14.4
COc1ccc(NC(=S)N(CCCN2CCOCC2)Cc2cn(C)c3ccccc23)cc1 | -16.8
O=C(O)c1cc(-n2[nH]c(=O)c3ccccc3c2=O)ccc1Cl | 21.3
COc1ccc2nc(N(CCN(C)C)C(=O)c3ccc4c(c3)OCCO4)sc2c1.Cl | -35.3

— paper PMC4336329 (PLoS ONE, 2015)
